Results as given in PubChem BioAssay (EPA / NIEHS).
Records with an inconclusive call do not appear. Active and inactive are the calls of the source. How the source made its calls: active means hit-call score of the fitted dose curve at least 0.9, where 1 is the maximum; inconclusive means response in the unintended direction; inactive means score below 0.9.

Read-out: Cytochrome P450 2B6 (Homo sapiens) (UniProt P20813)
Assay: CLD_CYP2B6_6hr: CellzDirect (CLD) Gene Expression Assay for xenobiotic metabolism (CYP2B6) at 6 hours (AID 2283677);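 further: actives raise CYP2B6 transcript above DMSO baseline so AC50 marks an inducer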
Procedure: CLD_6hr is a cell-based, multiplexed-readout assay that uses hepatocyte, a human liver primary cell, with measurements taken at 6 hours after chemical dosing in a 96-well plate.CLD_CYP2B6_6hr is one of 16 assay component(s) measured or calculated from the CLD_6hr assay. It is designed to make measurements of mRNA induction, a form of inducible reporter, as detected with chemiluminescence signals by Quantitative Nuclease Protection Assay (qNPA) technology.Data from the assay component CLD_CYP2B6_6hr was analyzed at the endpoint, CLD_CYP2B6_6hr, in the positive analysis fitting direction relative to DMSO as the negative control and baseline of activity. Using a type of inducible reporter, gain-of-signal activity can be used to understand changes in the reporter gene as they relate to the gene CYP2B6. Furthermore, this assay endpoint can be referred to as a primary readout. To generalize the intended target to other relatable targets, this assay endpoint is annotated to the cyp intended target family, where subfamily is xenobiotic metabolism.
Human hepatocyte cultures were treated daily for two consecutive days with fresh dosing solutions containing appropriate concentrations of the 320 ToxCast chemicals (chemical identities were blinded to CellzDirect and other ToxCast collaborators), vehicle control (0.2% DMSO), and positive control inducers as summarized in Table 1. Due to the large number of treatment groups and chemicals examined, the ToxCast chemicals were divided into two groups (spanning two independent cultures of hepatocytes from separate donor preparations (Hu778: ToxCast plates 1 and 2; Hu776: ToxCast plates 3 and 4). Each preparation of human hepatocyte cultures was treated with respective vehicle control, medium only control, set of six positive controls/reference chemicals for the five hepatic receptor pathways, and a subset of eight of the ToxCast chemicals (indoxacarb, pyrithiobac-sodium, norflurazon, cyhalofop-butyl, methomyl, thiram, acetochlor, and propiconazole). These replicate data, coupled with internal replicates designed within the blinded ToxCast chemical library, provided additional data to evaluate interindividual differences between hepatocyte preparations and their potential impact on chemical profiles.Cell morphology and integrity were evaluated using phase-contrast microscopy as an indicator of hepatocyte cell health (Tyson & Green, 1987). Cultures for each treatment group (i.e., media, vehicle [0.2% DMSO], positive control inducers [multiple concentrations], and the ToxCast chemicals [multiple concentrations]) were observed and cell morphology was assessed relative to vehicle control cultures at each harvest time point (0, 6, 24, or 48 h). […] Images were evaluated at the conclusion of the study to assess changes in cell integrity and account for the effects of chemical exposure on uncharacteristic changes in concentration-dependent gene expression profiles. The results from these determinations of apparent cytotoxicity were annotated (yes/no) alongside the corresponding qNPA data for reference.At the conclusion of each treatment period, hepatocyte cultures (96-well) were washed with 1 volume of HBSS, lysed by addition of 25 ul ArrayPlate lysis buffer (HTG, Tucson, AZ), and 70 ul/well of Denaturation Oil, denatured by incubation at 95C for 10 min, and frozen at approximately -70C until analysis by nuclease protection assay (qNPA) (Roberts et al., 2007). For qNPA analysis, cell lysates were thawed at 50C for approximately 30 min, qNPA probes were added, and samples were incubated at 95C for 10 min to begin the detection process by denaturing the target RNA, dissociating the duplexes and secondary structure hybridization. At the conclusion of the hybridization period, S1 nuclease reagent was added to each sample to digest all nonprotected nucleotides at 50C for 60-90 min. […]

| Compound | outcome | AC50 |
| --- | --- | --- |
| Oc1cc(Cl)ccc1Oc1ccc(Cl)cc1Cl | inactive |  |
| CCOc1nc(NC)nc(NC(=O)NS(=O)(=O)c2ccccc2C(=O)OC)n1 | inactive |  |
| CCOCN(C(=O)CCl)c1c(C)cccc1CC |  | 1.66 µM (active) |
| O=C(O)CCCOc1ccc(Cl)cc1Cl | inactive |  |
| CC(C)N(C(=O)COc1nnc(C(F)(F)F)s1)c1ccc(F)cc1 |  | 14.7 µM (active) |
| O=C(NC(=O)c1c(F)cccc1F)Nc1ccc(OC(F)(F)C(F)OC(F)(F)F)c(Cl)c1 (stereo not given) | inactive |  |
| CNC(=O)/C=C(\C)OP(=O)(OC)OC | inactive |  |
| CC(C)OC(=O)Nc1cccc(Cl)c1 |  | 6.86 µM (active) |
| Clc1ccccc1-c1nnc(-c2ccccc2Cl)nn1 |  | 0.0004 µM (active) |
| O=[N+]([O-])c1c(Cl)c(Cl)c(Cl)c(Cl)c1Cl |  | 20 µM (active) |
| OCCOc1ccccc1 | inactive |  |
| CC1(c2ccc(Oc3ccccc3)cc2)OC(=O)N(Nc2ccccc2)C1=O (stereo not given) |  | 1.88 µM (active) |
| C#CCN1C(=O)COc2cc(F)c(N3C(=O)C4=C(CCCC4)C3=O)cc21 |  | 0.301 µM (active) |
| CCC(C)(NC(=O)c1cc(Cl)c(C)c(Cl)c1)C(=O)CCl (stereo not given) |  | 3.17 µM (active) |
| CCCN(CCC)c1c([N+](=O)[O-])cc(C(F)(F)F)cc1[N+](=O)[O-] |  | 1.27 µM (active) |
| C[C@H]1[C@H](c2ccc(Cl)cc2)SC(=O)N1C(=O)NC1CCCCC1 |  | 3.09 µM (active) |
| O=C(O)C(F)(F)C(F)(F)C(F)(F)C(F)(F)C(F)(F)C(F)(F)C(F)(F)F | inactive |  |
| CCOC1Oc2ccc(OS(C)(=O)=O)cc2C1(C)C (stereo not given) |  | 2.55 µM (active) |
| N#Cc1c(Cl)c(Cl)c(Cl)c(C#N)c1Cl |  | 20 µM (active) |
| CCC(C)(C)C(=O)OC1=C(c2ccc(Cl)cc2Cl)C(=O)OC12CCCCC2 | inactive |  |

| Compound | outcome | AC50 |
| --- | --- | --- |
| COC(=O)c1ccccc1S(=O)(=O)NC(=O)N(C)c1nc(C)nc(OC)n1 | inactive |  |
| O=S(=O)(O)C(F)(F)C(F)(F)C(F)(F)C(F)(F)C(F)(F)C(F)(F)C(F)(F)C(F)(F)F | inactive |  |
| COP(=O)(OC)OC=C(Cl)Cl |  | 1.89 µM (active) |
| ClC1C(Cl)C(Cl)C(Cl)C(Cl)C1Cl (stereo not given) |  | 1.43 µM (active) |
| O=S1OCC2C(CO1)C1(Cl)C(Cl)=C(Cl)C2(Cl)C1(Cl)Cl (stereo not given) |  | 1.24 µM (active) |
| CCC(C)Nc1c([N+](=O)[O-])cc(C(C)(C)C)cc1[N+](=O)[O-] (stereo not given) |  | 1.53 µM (active) |
| CC(C)(C)C(O)C(Oc1ccc(Cl)cc1)n1cncn1 (stereo not given) |  | 0.656 µM (active) |
| COc1nn(CSP(=S)(OC)OC)c(=O)s1 |  | 2.94 µM (active) |
| CNC(=O)Oc1cccc(N=CN(C)C)c1 | inactive |  |
| CCS(=O)(=O)c1cccnc1S(=O)(=O)NC(=O)Nc1nc(OC)cc(OC)n1 |  | 11.3 µM (active) |
| Cc1[nH]c(=O)n(C(C)(C)C)c(=O)c1Cl | inactive |  |
| CCCN(CCOc1c(Cl)cc(Cl)cc1Cl)C(=O)n1ccnc1 |  | 0.702 µM (active) |
| CCN(CC)C(=O)SCc1ccc(Cl)cc1 |  | 1.84 µM (active) |
| O=C(O)COc1ccc(Cl)cc1Cl |  | 0.0448 µM (active) |
| CN1CSC(=S)N(C)C1 | inactive |  |
| CCc1ccc(C(=O)NN(C(=O)c2cc(C)cc(C)c2)C(C)(C)C)cc1 |  | 2.09 µM (active) |
| CC[C@H](C)[C@H]1O[C@]2(C=C[C@@H]1C)C[C@@H]1C[C@@H](C/C=C(\C)[C@@H](O[C@H]3C[C@H](OC)[C@@H](O[C@H]4C[C@H](OC)[C@@H](O)[C@H](C)O4)[C@H](C)O3)[C@@H](C)/C=C/C=C3\CO[C@@H]4[C@H](O)C(C)=C[C@@H](C(=O)O1)[C@]34O)O2 (tested in a mixture with another compound) | inactive |  |
| COP(=S)(OC)Oc1ccc([N+](=O)[O-])cc1 |  | 0.916 µM (active) |
| COc1cc(OC)nc(NC(=O)NS(=O)(=O)c2cc(NC=O)ccc2C(=O)N(C)C)n1 | inactive |  |
| COC(=O)c1ccccc1S(=O)(=O)NC(=O)Nc1nc(C)nc(OC)n1 | inactive |  |
